The text below walks through data of PubChem BioAssay (NCI).

Assay [1] is described as follows: NCI Yeast Anticancer Drug Screen. Data for the rad50 strain (AID 155).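 Further: 0% = growth of vehicle-only cultures of the same strain.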 The note with it: S. cerevisiae rad50 strain growth inhibition, active compounds read high. The procedure, abridged:
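Genetically altered yeast (DNA repair pathway); compound treatment; growth inhibition vs vehicle ctrl.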

Assay [2] can be described thus: NCI Yeast Anticancer Drug Screen. Data for the mec2-1 strain (AID 157). Particulars: S. cerevisiae mec2-1 strain, active compounds read high. In a few lines: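 Test agents were screened against the mec2-1 yeast strain, with defined DNA repair or cell cycle alteration. Growth was scored as inhibition against vehicle-only controls.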
Assay [3] is described as follows: NCI Yeast Anticancer Drug Screen. Data for the sgs1 mgt1 strain (AID 161).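 Further: 0% = growth of cultures given vehicle only.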 The note with it: S. cerevisiae sgs1 mgt1 strain, active compounds read high. In a few lines:
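Read-out: growth inhibition vs vehicle controls. Cells: mutant yeast strain deficient in DNA damage repair.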

Assay [4] is described as follows: NCI Yeast Anticancer Drug Screen. Data for the bub3 strain (AID 167). The note with it: S. cerevisiae bub3 mutant strain, active compounds read high. In a few lines:
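Yeast carrying a defined mutation is treated with each compound, and growth is compared with that of vehicle-exposed cells to give inhibition.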

Assay [5] is described as follows: NCI Yeast Anticancer Drug Screen. Data for the mlh1 rad18 strain (AID 175). The note with it: S. cerevisiae mlh1 rad18 strain growth inhibition, active compounds read high. The procedure, abridged:
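In this whole-cell yeast screen, a strain with altered DNA damage repair is challenged with compound, and its growth is measured against matched vehicle-treated controls.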

Assay [6] in a line: NCI Yeast Anticancer Drug Screen. Data for the cln2 rad14 strain (AID 165).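 Further: 0% = growth equal to vehicle treated cultures.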 The note with it: S. cerevisiae cln2 rad14 strain, active compounds read high. The procedure, abridged:
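Growth of compound-exposed yeast (cln2 rad14 genotype) measured and expressed as inhibition relative to vehicle.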

The mark [7] stands for this setting: at 5.0 µM (retest, dose inferred, filed as 0.5).
Where [8] appears, read: at 50.0 µM (retest, dose inferred, filed as 5.0).

The structures appear in SMILES notation. About 79,000 compounds went through this panel and 15% of them were active in at least one assay; those are over-represented in the sample as a whole. Unmarked numbers belong to inactive results. Calls of active or inactive are those of the source. No stated cut-off is given here; in the data, active means growth inhibition above about 70%; inactive means the rest.

As to `Cc1ccc(/C=N/Nc2cc(C)c3cccc(C)c3n2)s1`, the growth inhibition in assay [1] (setting [7]) was 9%; in assay [1] (setting [8]) it was 94% (active); in assay [1] (at 50.0 µM), 89.3% (active); in assay [2] (setting [7]), -1%; in assay [2] (setting [8]), 95% (active); in assay [2] (at 50.0 µM), 92.6% (active). Moreover, the growth inhibition in assay [3] (setting [7]) is 3%; in assay [3] (setting [8]), 93% (active); in assay [3] (at 50.0 µM) it was 92% (active); in assay [4] (setting [7]), 4%; in assay [4] (setting [8]), 97% (active); in assay [4] (at 50.0 µM) it was 90.8% (active). For the same compound, the growth inhibition was 13% in assay [5] (setting [7]), 93% (active) in assay [5] (setting [8]) and 90% (active) in assay [5] (at 50.0 µM).
As to `Oc1ccc2ccccc2c1N=Nc1nccs1`, the growth inhibition in assay [1] (setting [7]) is 27%; in assay [1] (setting [8]) it was 69%; in assay [1] (at 50.0 µM), 82.8% (active); in assay [2] (setting [7]) it was 51%; in assay [2] (setting [8]) it was 92% (active); in assay [2] (at 50.0 µM) it was 91.1% (active). Besides, the growth inhibition was 98% (active) in assay [3] (setting [7]); 90% (active) in assay [3] (setting [8]); 74% (active) in assay [6] (setting [7]); 86% (active) in assay [6] (setting [8]); 96% (active) in assay [4] (setting [7]); 85% (active) in assay [4] (setting [8]). In addition, the results for the growth inhibition in assay [5] (setting [7]), in assay [5] (setting [8]) and in assay [5] (at 50.0 µM) were 36%, 77% (active) and 77.8% (active), respectively.
On to `O=C1/C(=C\c2ccc([N+](=O)[O-])cc2)CS(=O)(=O)C/C1=C/c1ccc([N+](=O)[O-])cc1`, for which the growth inhibition is 81% (active) in assay [1] (setting [7]); 96% (active) in assay [1] (setting [8]); 97% (active) in assay [2] (setting [7]); 98% (active) in assay [2] (setting [8]); 93% (active) in assay [3] (setting [7]); 96% (active) in assay [3] (setting [8]). Moreover, the growth inhibition in assay [3] (at 50.0 µM) was 87.2% (active); in assay [6] (setting [7]), 91% (active); in assay [6] (setting [8]), 97% (active); in assay [6] (at 50.0 µM), 86.8% (active); in assay [4] (setting [7]), 97% (active); in assay [4] (setting [8]), 99% (active). Besides, the growth inhibition was 87.6% (active) in assay [4] (at 50.0 µM), 94% (active) in assay [5] (setting [7]) and 96% (active) in assay [5] (setting [8]).
On to `CCCOC1N(c2ccc(C)cc2)NC(=O)C1(C)C` (centres undefined), for which the growth inhibition in assay [1] (setting [7]) is 86% (active); in assay [1] (setting [8]), 95% (active); in assay [1] (at 50.0 µM) it was 83% (active); in assay [2] (setting [7]), 82% (active); in assay [2] (setting [8]), 94% (active); in assay [2] (at 50.0 µM), 56.6%. Moreover, the growth inhibition in assay [3] (setting [7]) is 33%; in assay [3] (setting [8]), 96% (active); in assay [6] (setting [7]) it was 50%; in assay [6] (setting [8]), 95% (active); in assay [4] (setting [7]), 49%; in assay [4] (setting [8]) it was 93% (active). Moreover, the growth inhibition is 65% in assay [5] (setting [7]), 99% (active) in assay [5] (setting [8]) and 68.1% in assay [5] (at 50.0 µM).
In the case of `Nc1c(N)c(Cl)c(Cl)c(Cl)c1Cl`, the growth inhibition was 38% in assay [1] (setting [7]); 84% (active) in assay [1] (setting [8]); 87% (active) in assay [1] (at 50.0 µM); 58% in assay [2] (setting [7]); 91% (active) in assay [2] (setting [8]); 91.6% (active) in assay [2] (at 50.0 µM). Besides, the growth inhibition was 20% in assay [3] (setting [7]); 96% (active) in assay [3] (setting [8]); 43% in assay [6] (setting [7]); 97% (active) in assay [6] (setting [8]); 32% in assay [4] (setting [7]); 98% (active) in assay [4] (setting [8]). Besides, the growth inhibition in assay [5] (setting [7]) was 33%; in assay [5] (setting [8]), 83% (active); in assay [5] (at 50.0 µM), 87.3% (active).
Consider `O=C1C=CC(=O)N1c1cc(Cl)c(Cl)cc1Cl`, for which the growth inhibition in assay [1] (setting [7]) is 32%; in assay [1] (setting [8]), 86% (active); in assay [1] (at 50.0 µM), 91.6% (active); in assay [2] (setting [7]), 51%; in assay [2] (setting [8]) it was 98% (active); in assay [2] (at 50.0 µM), 27.1%. Besides, the growth inhibition in assay [3] (setting [7]) was 101% (active); in assay [3] (setting [8]), 100% (active); in assay [6] (setting [7]), 89% (active); in assay [6] (setting [8]) it was 100% (active); in assay [4] (setting [7]) it was 101% (active); in assay [4] (setting [8]) it was 100% (active). For the same compound, the figures for the growth inhibition in assay [5] (setting [7]), in assay [5] (setting [8]) and in assay [5] (at 50.0 µM) were 32%, 99% (active) and 91.5% (active), respectively.
Turning to `Nc1cccc2c1-c1ccccc1C2=O`, the growth inhibition in assay [1] (setting [7]) is 15%; in assay [1] (setting [8]), 89% (active); in assay [2] (setting [7]), 1%; in assay [2] (setting [8]) it was 18%; in assay [3] (setting [7]), 4%; in assay [3] (setting [8]) it was 47%. Also, the growth inhibition in assay [6] (setting [7]) was -1%; in assay [6] (setting [8]), -7%; in assay [4] (setting [7]) it was 1%; in assay [4] (setting [8]), 15%; in assay [5] (setting [7]), -35%; in assay [5] (setting [8]), 29%.
Consider `N#CC(c1ccccc1)C(c1ccccc1)c1ccccc1` (centres undefined), for which the growth inhibition in assay [1] (setting [7]) is 13%; in assay [1] (setting [8]), 67%; in assay [2] (setting [7]), 9%; in assay [2] (setting [8]) it was 89% (active); in assay [3] (setting [7]) it was 9%; in assay [3] (setting [8]) it was 92% (active). Further, the growth inhibition is 20% in assay [6] (setting [7]); 55% in assay [6] (setting [8]); 13% in assay [4] (setting [7]); 87% (active) in assay [4] (setting [8]); -24% in assay [5] (setting [7]); 80% (active) in assay [5] (setting [8]).
Regarding `O=C1C=CC2C3C(=O)N(c4ccccc4)C(=O)C3C1N2Cc1ccccc1` (centres undefined), the growth inhibition in assay [1] (setting [7]) was 18%; in assay [1] (setting [8]) it was 48%; in assay [2] (setting [7]) it was 18%; in assay [2] (setting [8]) it was 58%; in assay [3] (setting [7]), 50%; in assay [3] (setting [8]), 70% (active). Also, the growth inhibition in assay [3] (at 50.0 µM) was 69.2%; in assay [6] (setting [7]), 21%; in assay [6] (setting [8]), 56%; in assay [6] (at 50.0 µM), 43.2%; in assay [4] (setting [7]), 24%; in assay [4] (setting [8]), 78% (active). Besides, the figures for the growth inhibition in assay [4] (at 50.0 µM), in assay [5] (setting [7]) and in assay [5] (setting [8]) were 61.9%, 51% and 79% (active), respectively.
